PME-1 primary = PME-1 (human) inhibition; AID 2130; 320,000 tested, 0.53% active; Q9Y570; inhibition, % at 5.9 µM; recombinant PME-1, FP-Rh probe fluorescence polarization;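 active = inhibition above the campaign mean of all compounds plus 3 SD, cut at about 26% in these data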;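 note: competitive labeling of PME-1 active site by serine hydrolase directed probe; 0% = PME-1 with DMSO and 100% = wells lacking PME-1 enzyme; inhibitors block probe labeling so polarization falls and inhibition rises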
Target sequence (Q9Y570 whole entry, looked up): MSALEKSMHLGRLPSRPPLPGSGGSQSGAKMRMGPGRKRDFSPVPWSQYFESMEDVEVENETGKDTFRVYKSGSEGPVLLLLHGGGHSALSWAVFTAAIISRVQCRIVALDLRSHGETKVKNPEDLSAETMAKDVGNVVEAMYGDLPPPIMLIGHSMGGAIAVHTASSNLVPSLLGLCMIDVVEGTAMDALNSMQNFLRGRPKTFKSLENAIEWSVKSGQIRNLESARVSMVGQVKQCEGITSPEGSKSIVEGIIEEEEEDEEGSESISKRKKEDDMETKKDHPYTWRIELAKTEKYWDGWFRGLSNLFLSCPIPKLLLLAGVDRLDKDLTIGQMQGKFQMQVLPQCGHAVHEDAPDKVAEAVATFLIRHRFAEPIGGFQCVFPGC
LYPLA1 inh = blocks human lysophospholipase 1, a PME1 counter-screen; 320,000 tested, 0.16% active; inhibition, % at 5.9 µM; recombinant LYPLA1, FP-Rh probe fluorescence polarization;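 active = inhibition above the mean of all tested compounds plus 3 SD, set per campaign, cut at about 14% in these data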;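 note: inhibitors block serine hydrolase probe labeling of LYPLA1 so polarization falls; 0% = enzyme with DMSO and 100% = wells lacking LYPLA1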
Target sequence (O75608 whole entry, looked up): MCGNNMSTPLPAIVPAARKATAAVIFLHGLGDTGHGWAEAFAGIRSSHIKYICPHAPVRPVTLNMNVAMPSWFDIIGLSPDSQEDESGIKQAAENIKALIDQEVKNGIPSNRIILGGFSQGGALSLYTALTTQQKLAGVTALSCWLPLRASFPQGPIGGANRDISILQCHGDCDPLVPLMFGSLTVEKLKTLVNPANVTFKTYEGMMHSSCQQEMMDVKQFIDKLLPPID
Fam108B inh = counter-screen for RBBP9 inhibitors: inhibitors of mouse Fam108B; inhibition, % at 9.51 µM; recombinant Fam108B, FP-Rh probe fluorescence polarization; 300,000 tested, 0.33% active; AID 1947;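 active = inhibition above the screen mean inhibition plus 3 SD, computed separately per campaign, cut at about 18% in these data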;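 note: inhibitors lower polarization as less probe binds the enzyme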
LYPLA2 inh = blocks human lysophospholipase 2, a PME1 counter-screen; recombinant LYPLA2, FP-Rh probe fluorescence polarization; inhibition, % at 5.9 µM; AID 2177; O95372; 320,000 tested, 0.38% active;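 active = inhibition above the screen-wide mean plus 3 SD, limit set per campaign, cut at about 26% in these data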;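 note: 0% = LYPLA2 with DMSO and 100% = wells lacking LYPLA2 enzyme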
GSTO1 counter = counter-screen for RBBP9 inhibitors: inhibitors of human GSTO1; inhibition, % at 5.96 µM; recombinant GSTO1, activity-based probe fluorescence polarization; P78417; 300,000 tested, 1.1% active;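 active = inhibition above the campaign mean inhibition plus 3 SD, cut at about 35% in these data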;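 note: 0% = GSTO1-1 with DMSO and 100% = wells lacking GSTO1-1 enzyme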
PREPL inhibitor = inhibitors of human prolyl oligopeptidase-like enzyme PREPL; inhibition, % at 5.96 µM; recombinant PREPL, fluorescence polarization activity-based probe; Q4J6C6; 320,000 tested, 0.68% active; in the data active = inhibition above about 43%;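 note: 0% = enzyme with DMSO and 100% = wells lacking enzyme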
LYPLA2 confirm = counter-screen for PME1 inhibitors: confirmation of human LYPLA2 inhibitors; shares compounds with LYPLA2 inh; recombinant LYPLA2, FP-Rh probe fluorescence polarization; inhibition, % at 5.9 µM; 1,100 tested, 72% active; AID 2232;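 active = mean inhibition across replicates above the hit cutoff set in the primary screen, cut at about 26% in these data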;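 note: blocked labeling of the enzyme by serine hydrolase FP-Rh probe lowers polarization; 0% = enzyme with DMSO and 100% = wells lacking LYPLA2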
LYPLA2 ABPP = blocks human acyl-protein thioesterase 2 in gel ABPP | shares compounds with LYPLA2 inh | rhLYPLA2 in mouse brain proteome, gel ABPP FP-Rh | inhibition, % at 20 µM | 150 tested, 30% active;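 active = inhibition of LYPLA2 enzyme probe labeling above about 50%, limit read from the data; inactive = inhibition below that limit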;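 note: loss of FP-Rh probe labeling of the LYPLA2 gel band measured as band density; 0% = DMSO only control band and 100% = blank gel background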
An asterisk follows results filed as active. Rows were chosen to be rich in hits. Some 1.9% of all compounds tested hit in one or more screens of this group.

For O=C(NCCS(=O)(=O)N1CCN(c2cccc(Cl)c2)CC1)c1ccc2c(c1)OCO2 the results were PME-1 primary -2, LYPLA1 inh -1, Fam108B inh 2, LYPLA2 inh 47*, GSTO1 counter -5, PREPL inhibitor -32, LYPLA2 confirm 56* and LYPLA2 ABPP 20.
`N#Cc1nc(-c2ccco2)oc1N1CCN(c2ccccc2)CC1` gave PME-1 primary 1, LYPLA1 inh 6, Fam108B inh 0, LYPLA2 inh 26*, GSTO1 counter 0, PREPL inhibitor 39 and LYPLA2 confirm 17.
Screening O=c1c2ccccc2nc2n1CC/C2=C\N1CCN(c2ccc([N+](=O)[O-])cc2)CC1 returned PME-1 primary -1, LYPLA1 inh 3, Fam108B inh 2, LYPLA2 inh 10, GSTO1 counter 2 and PREPL inhibitor 37.
`COc1ccc(CN(C)C(=O)C23CC4CC(CC(Cl)(C4)C2)C3)c(OC)c1OC` gave PME-1 primary 0, LYPLA1 inh -1, Fam108B inh -2, LYPLA2 inh 0, GSTO1 counter -4 and PREPL inhibitor -4.
CCCc1cc(=O)n2nc(N3CCC(C(=O)N4CCN(c5ccc(OC)cc5)CC4)CC3)sc2n1 was read as PME-1 primary -8, LYPLA1 inh -7, Fam108B inh 1, LYPLA2 inh 51*, GSTO1 counter 1, PREPL inhibitor 28 and LYPLA2 confirm 49*.
C/C(CC(=O)Nc1ccc(Cl)cc1Cl)=N\NC(=O)C(=O)N1CCCC1 was read as PME-1 primary -3, LYPLA1 inh -2, Fam108B inh -3, LYPLA2 inh 8, GSTO1 counter 4 and PREPL inhibitor 6.
For Cn1sccc1=O the results were PME-1 primary -2, LYPLA1 inh -2, Fam108B inh 2, LYPLA2 inh 1, GSTO1 counter -1 and PREPL inhibitor -12.
`O=C(COC(=O)c1ccc(O)cc1)c1ccc(S(=O)(=O)N2CCCCC2)cc1` gave PME-1 primary 0, LYPLA1 inh 4, LYPLA2 inh 44*, PREPL inhibitor -3 and LYPLA2 confirm 35*.
Cn1ccnc1SCC(=O)Nc1ccc2c(c1)OCO2 was read as PME-1 primary -5, LYPLA1 inh -1, Fam108B inh 1, LYPLA2 inh -3, GSTO1 counter 7 and PREPL inhibitor 3.
Screening COc1ccc(S(=O)(=O)NCCC(=O)NC2CCCCC2C)cc1[N+](=O)[O-] (stereo not given) returned PREPL inhibitor 2.
`O=C(CN1C(=O)NC2(CCCC2)C1=O)Nc1ccc(S(=O)(=O)N2CCOCC2)cc1` gave PME-1 primary 4, LYPLA1 inh 4, Fam108B inh -7, LYPLA2 inh 30*, GSTO1 counter -3, PREPL inhibitor -3 and LYPLA2 confirm 1.
Screening CC(C)(C)OC(=O)NC(CCCCNC=O)C(=O)O (stereo not given) returned PME-1 primary 3, LYPLA1 inh 9, Fam108B inh 3, LYPLA2 inh 81*, GSTO1 counter -4, PREPL inhibitor 0 and LYPLA2 confirm 3.
N#Cc1cccc(S(=O)(=O)NCc2nnc3ccccn23)c1 was read as PME-1 primary 1, LYPLA1 inh -2, LYPLA2 inh 2 and PREPL inhibitor -2.
For COc1ccc(-n2c(CN3CCN(C)CC3)nc3ccc([N+](=O)[O-])cc3c2=O)c(OC)c1 the results were PME-1 primary -5, LYPLA1 inh -5, Fam108B inh 6, LYPLA2 inh -7, GSTO1 counter 1 and PREPL inhibitor 25.
`O=C(NCc1ccc2c(c1)OCO2)C1CCC(CNS(=O)(=O)c2cccc3nsnc23)CC1` (stereo not given) gave PME-1 primary 6, LYPLA1 inh 0, Fam108B inh 1, LYPLA2 inh 34*, GSTO1 counter 2, PREPL inhibitor 15 and LYPLA2 confirm 38*.
`COc1ccc(C(=O)CSc2n[nH]c(=O)n2Cc2ccco2)cc1` gave PME-1 primary -1, LYPLA1 inh 3, Fam108B inh 0, LYPLA2 inh 10, GSTO1 counter 9 and PREPL inhibitor 1.
For Cc1cc(OCC(=O)OCC(=O)c2c(N)n(C)c(=O)n(C)c2=O)ccc1Cl the results were PME-1 primary -1, LYPLA1 inh -5, LYPLA2 inh -5 and PREPL inhibitor 34.
`COc1ccc(S(=O)(=O)NCc2ccc(C(=O)N3CCc4ccccc4C3)cc2)cc1` gave PME-1 primary 3, LYPLA1 inh 4, Fam108B inh 4, LYPLA2 inh 48*, GSTO1 counter 8, PREPL inhibitor 9, LYPLA2 confirm 57* and LYPLA2 ABPP 28.
For C[C@@H]1CN([C@@H](C)CO)C(=O)c2cccc(NC(=O)C3CCCCC3)c2O[C@@H]1CN(C)Cc1ccc(Cl)c(Cl)c1 the results were PREPL inhibitor 26.
`CN(C)CC1CCCCC1OC(=O)/C=C/c1ccc(Cl)cc1Cl` (stereo not given) gave PME-1 primary 5, LYPLA1 inh -3, Fam108B inh -1, LYPLA2 inh -2, GSTO1 counter -2 and PREPL inhibitor 20.
COc1ccc(N2CCN(C(=O)c3ccc(CNS(=O)(=O)c4cccc(OC)c4)cc3)CC2)cc1 was read as PME-1 primary 6, LYPLA1 inh 0, Fam108B inh 1, LYPLA2 inh 31*, GSTO1 counter -1, PREPL inhibitor 17 and LYPLA2 confirm 16.
Screening COc1ccc(Cl)cc1Nc1nc(-c2sc(NC(=O)C(C)(C)C)nc2C)cs1 returned PME-1 primary -2, LYPLA1 inh -12, Fam108B inh 10, LYPLA2 inh -1, GSTO1 counter 0 and PREPL inhibitor 1.
For COc1ccc([C@H]2CC(=O)C=C(c3cccc(C#N)c3)C2)cc1 the results were PME-1 primary -1, LYPLA1 inh 12, LYPLA2 inh 33*, PREPL inhibitor 10 and LYPLA2 confirm 26*.
